# Test results from PubChem BioAssay AID1347146 (National Center for Advancing Translational Sciences (NCATS), 2019).
# Results filed as inconclusive are left out. Unmarked numbers belong to inactive results. The source made the active and inactive calls. Calls come from the whole dose curve; as a rule, active = well fitted inhibition curve with a large enough effect; inconclusive = small, poorly fitted or top-dose-only effect; inactive = no such curve, though single readings can be large or run the other way.
# Target: Nicotinamide N-methyltransferase (Homo sapiens) (UniProt P40261)
# Sequence (P40261 whole entry, looked up): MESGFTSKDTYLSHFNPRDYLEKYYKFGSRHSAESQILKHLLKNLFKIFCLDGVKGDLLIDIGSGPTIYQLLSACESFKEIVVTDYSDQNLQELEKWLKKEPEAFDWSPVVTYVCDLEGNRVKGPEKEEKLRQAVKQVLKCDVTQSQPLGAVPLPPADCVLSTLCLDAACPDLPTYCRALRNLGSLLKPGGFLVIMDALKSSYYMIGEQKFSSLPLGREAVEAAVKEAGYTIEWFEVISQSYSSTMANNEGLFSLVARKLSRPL
# Assay: qHTS Assay for Inhibitors of N-terminal methyltransferase 1 (NTMT1): NNMT MTaseGlo counterscreen assay;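 note: plate controls were DMSO without inhibitor for no effect and no-enzyme control for full effect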
# Settings: NNMT enzyme, MTase-Glo luminescence counterscreen; series mostly up to 57.1 µM; activity change, negative = inhibition: at the top concentration
# Summary of the method: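 Luminescent MTase-Glo read-out of SAH from nicotinamide methylation: 1 µM nicotinamide, 100 µM SAM, 125 nM NNMT, 30 min RT after ~15 min compound preincubation. Values normalized to no-enzyme/DMSO controls, Hill-fitted.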
SMILES,"activity change, negative = inhibition",Potency
CC(=O)c1ccc2c(c1)N(CCCN(C)C)c1ccccc1S2,-29%,–
OC[C@H]1O[C@@H](n2cnc3c(NCc4ccco4)ncnc32)[C@H](O)[C@@H]1O,48.5%,–
CN(C)[C@@H]1C(=O)C(C(N)=O)=C(O)[C@@]2(O)C(=O)C3=C(O)c4c(O)ccc(Cl)c4[C@@H](O)[C@H]3C[C@@H]12,-21.8%,–
S=C(Nc1ccccc1)Nc1nccs1,-18.7%,–
O=C1NC(=O)C(=Cc2ccc(-c3ccc(F)cc3O)o2)S1,-13.8%,–
O=Nc1ccc2oc(=O)ccc2c1,-8.49%,–
N#C/C(=C\c1ccc(O)c(O)c1)C(=O)c1ccc(O)c(O)c1,-6.84%,–
Cc1cc(O)c2c(c1)C(=O)c1cc(O)cc(O)c1C2=O,-12.1%,–
C=Cc1c(C)c2cc3[nH]c(cc4nc(cc5nc(cc1[nH]2)C(C)=C5CCC(=O)O)C(CCC(=O)O)=C4C)c(C)c3C=C,-14.1%,–
O=S(=O)(c1cccc2c(Cl)cccc12)N1CCCNCC1,-28.2%,–
C/C(=C\CNc1ncnc2c1ncn2[C@@H]1O[C@H](CO)[C@@H](O)[C@H]1O)CO,92.7%,–
COC(=O)[C@@H]1[C@H]2C[C@H]3c4[nH]c5ccccc5c4CCN3C[C@@H]2CC[C@@H]1O,-4.61%,–
Oc1cc2c(cc1O)CN(C(=S)NCCc1ccc(Cl)cc1)CCC2,-13.5%,–
C=CCN1CCc2c(cc(O)c(O)c2Br)[C@@H](c2ccccc2)C1,-16.5%,–
N[C@@H](Cc1c[nH]c2ccc(O)cc12)C(=O)O,–,inactive
OCCNc1ncnc2c1ncn2[C@@H]1O[C@@H](CO)[C@H](O)[C@@H]1O,31.2%,–
C#CCN(C)CCCOc1ccc(Cl)cc1Cl,-13.2%,–
O=C(/C=C/c1ccc(O)c(O)c1)OCCc1ccccc1,1.7%,–
COc1cc(/C=C(\C#N)C(=O)c2ccc(O)c(O)c2)cc(I)c1O,-14.5%,–
O=c1[nH]c(=S)[nH]c(-c2ccccc2)c1Cc1c(O)ccc2ccccc12,95.8%,–
CC(C)NC[C@H](O)c1ccc(O)c(O)c1,–,inactive
